Hit rate of the full screen: of about 280,000 compounds, about 180 (0.064%) were called active. The full list was thinned out, with actives kept by preference. A number with no mark means an inactive call. Calls come from the whole dose curve; as a rule, active = well fitted inhibition curve with a large enough effect; inconclusive = small, poorly fitted or top-dose-only effect, or effect the other way; inactive = flat fitted curve, though single readings scatter.
Each compound was assayed against Thyroid hormone receptor beta (Homo sapiens) (UniProt P10828) (assay: qHTS for Inhibitors of the Interaction of Thyroid Hormone Receptor and Steroid Receptor Coregulator 2). Conditions: TRbeta-SRC2 peptide binding, fluorescence polarization, receptor liganded with 1 µM T3; series mostly up to 106 µM; activity change, negative = inhibition: at the top concentration.
Sequence of Thyroid hormone receptor beta (Homo sapiens) (P10828 whole entry, looked up): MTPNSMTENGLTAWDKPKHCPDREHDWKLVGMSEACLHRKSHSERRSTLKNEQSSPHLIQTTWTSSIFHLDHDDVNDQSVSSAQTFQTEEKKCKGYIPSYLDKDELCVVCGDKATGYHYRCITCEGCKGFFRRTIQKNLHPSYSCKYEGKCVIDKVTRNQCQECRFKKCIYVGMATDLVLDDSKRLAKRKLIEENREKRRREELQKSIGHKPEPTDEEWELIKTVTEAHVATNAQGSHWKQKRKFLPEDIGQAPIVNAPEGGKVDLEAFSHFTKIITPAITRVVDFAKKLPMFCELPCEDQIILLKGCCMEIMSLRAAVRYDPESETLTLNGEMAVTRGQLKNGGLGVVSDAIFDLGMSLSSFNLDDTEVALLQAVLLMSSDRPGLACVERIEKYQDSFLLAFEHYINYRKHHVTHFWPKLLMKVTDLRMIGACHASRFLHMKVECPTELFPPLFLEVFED
Description: NIH Molecular Libraries Probe Production Network [MLPCN]
NIH Chemical Genomics Center [NCGC]
Assay Provider: R. Kip Guy, St. Jude Children's Research Hospital
Thyroid receptor (TR) regulates many homeostatic processes including basal metabolism, cardiovascular function, body weight, and lipid trafficking. TR modulators are potential therapeutics for obesity and hyperlipidemias but current thyroid analogs have undesirable side effects, particularly cardiac stimulation. To identify inhibitors that specifically prevent the interaction of TR with the steroid receptor coregulator 2 (SRC2), a fluorescence polarization assay was screened. This assay detects interaction of the ligand-binding domain of human TRb with a Texas Red labeled SRC2 peptide, corresponding to a 20 amino acid region of the nuclear receptor interaction domain (Arnold et al., 2006). Small molecule inhibitors that block the interaction of TR and SRC2 are detected by a decrease in fluorescence polarization.
Arnold, L. A.; Estebanez-Perpina, E.; Togashi, M.; Shelat, A.; Ocasio, C. A.; McReynolds, A. C.; Nguyen, P.; Baxter, J. D.; Fletterick, R. J.; Webb, P.; Guy, R. K. A high-throughput screening method to identify small molecule inhibitors of thyroid hormone receptor coactivator binding. Sci STKE 2006, p 13.
NCGC Assay Protocol Summary:
For screening, 5 uL/well 0.6 uM TRb and 20 nM SRC2 Texas Red in protein buffer (20mM Tris hydrochloride, 100mM NaCl, 10% glycerol, 1mM EDTA, 0.01% NP-40, 1mM DTT, 1uM T3 and 5% DMSO) was dispensed into black solid 1536-well plates (Grenier) using a solenoid-based dispenser. Following transfer of 23 nL compound or DMSO vehicle by a pin tool, the plates were centrifuged 15 s at 1000 RPM and incubated 5 hr at ambient temperature. The plates were read by an Envision (Perkin Elmer) to detect fluorescence polarization of SRC2 Texas Red (555 nm excitation and 632 nm emission). Data were normalized to unbound (all components except TRb) and bound SRC2 Texas Red controls. In this assay, we provide % activity data for each concentration as well as potencies for the active compounds.
Keywords: NIH Roadmap, MLPCN, MLI, MLSMR, qHTS, NCGC, qHTS, thyroid hormone receptor, steroid receptor coactivator, fluorescence polarization
With `COc1ccc(-c2cc(C(=O)NCc3cc(OC)c(OC)c(OC)c3)[nH]n2)cc1` the “activity change, negative = inhibition” value was 1.65%.
For `Cc1ccc(C2c3[nH]c4ccccc4c3CCN2C(=O)c2cccc(C)c2)cc1` (stereo not given), the “activity change, negative = inhibition” value was 7.69%.
In the case of `CC(C)c1ccc(NC(=O)c2ccc(Cn3nc(N4CCN(c5ccccc5)CC4)ccc3=O)o2)cc1`, the “activity change, negative = inhibition” value is reported as 0.615%.
`CCc1cccc(NC(=O)CN(C)S(=O)(=O)c2ccc3[nH]c4c(c3c2)CCCC4)c1` was tested, and the “activity change, negative = inhibition” value was -2.3%.
For `CC1CCCCC1NC(=O)/C(C#N)=C/C=C/c1ccccc1[N+](=O)[O-]` (stereo not given), the Potency was 39.8 µM (active).
With `COc1ccc(NC(=O)CSc2nc3ccccc3n2CC(=O)N2CCCCC2C)cc1` (stereo not given) the “activity change, negative = inhibition” value was -6.31%.
`CCOc1ccc(N(Cc2ccccc2)C(=O)c2nc(S(C)(=O)=O)ncc2Cl)cc1` was tested, and the “activity change, negative = inhibition” value was -7.22%.
`CC1=C(c2ccc(C)cc2)S(=O)(=O)NC1=NCCCN1CCN(c2cc(C)ccc2C)CC1` was tested, and the “activity change, negative = inhibition” value was -0.687%.
In the case of `COc1ccc(-n2ccnc(NCCc3ccc(Cl)cc3)c2=O)cc1OC`, the “activity change, negative = inhibition” value is reported as 5.85%.
With `Cc1ccc(O)c(NC(=O)CCS(=O)(=O)c2nc(-c3ccc4c(c3)OCO4)cc(C(F)(F)F)n2)c1` the “activity change, negative = inhibition” value was 0.6%.
In the case of `COc1ccc(-c2nc(C)c(CCNC(=O)c3ccc(C(F)(F)F)cc3)s2)cc1OC`, the “activity change, negative = inhibition” value is reported as 0.0329%.
With `CCN(CC)c1ccc(NC(=O)CN2CCN(CC(=O)Nc3ccc(Cl)cc3)CC2)cc1` the “activity change, negative = inhibition” value was 0.686%.
`Cc1ccccc1CS(=O)(=O)CC1Nc2ccc(C(=O)NCc3ccc(Cl)cc3)cc2NC1=O` (stereo not given) was tested, and the “activity change, negative = inhibition” value was -3.54%.
In the case of `CC1Cc2cc(S(=O)(=O)CCC(=O)NCc3ccc(Cl)cc3)ccc2N1C(=O)C1CC1` (stereo not given), the “activity change, negative = inhibition” value is reported as 0.303%.
In the case of `COc1ccc(-c2cn3c(n2)sc2cc(C(=O)Nc4ccccc4F)ccc23)cc1`, the “activity change, negative = inhibition” value is reported as 0.784%.
In the case of `CCOc1cc(C2C(C(=O)OC)=C(C)NC3=C2C(=O)c2ccccc23)ccc1O` (stereo not given), the “activity change, negative = inhibition” value is reported as 11%.
For `Cc1cc(=O)n(CC(=O)Nc2cccc([N+](=O)[O-])c2)c(-n2nc(C)cc2C)n1`, the “activity change, negative = inhibition” value was 3.16%.
In the case of `COc1ccccc1-c1noc(CSc2nnc(-c3ccccc3)n2-c2ccc(C)c(C)c2)n1`, the “activity change, negative = inhibition” value is reported as 10.2%.
In the case of `CC(C)c1ccc(OCC(=O)N(Cc2ccc(N(C)C)cc2)C2CCS(=O)(=O)C2)cc1` (stereo not given), the “activity change, negative = inhibition” value is reported as 1.18%.
For `COc1ccccc1N1CCN(C(=O)C2CCN(S(=O)(=O)c3c(C)noc3/C=C/c3ccc(C)cc3)CC2)CC1`, the “activity change, negative = inhibition” value was 7.45%.
With `CCOC(=O)N1CCc2c(sc(NCc3cccc(F)c3)c2C(=O)Nc2ccccc2OCC)C1` the “activity change, negative = inhibition” value was -2.15%.
With `COc1ccc2cc(CNc3ccc(OC)c(OC)c3)c(=O)n(CC(=O)Nc3ccccc3F)c2c1` the “activity change, negative = inhibition” value was -2.35%.
`Cc1cc(C)cc(NC(=O)c2cnc3sc(N4CCCC4)nn3c2=O)c1` was tested, and the “activity change, negative = inhibition” value was 4.33%.
`COc1ccc(N2CCN(S(=O)(=O)CCNC(=O)C(c3ccccc3)c3ccccc3)CC2)cc1` was tested, and the “activity change, negative = inhibition” value was 1.78%.
`COc1ccc(-c2onc(C)c2C)cc1S(=O)(=O)NCC1CCN(Cc2cccc(F)c2)CC1` was tested, and the “activity change, negative = inhibition” value was 2.95%.
For `CCOCCCNC(=O)c1ccc2nc(CCc3ccccc3)oc2c1`, the “activity change, negative = inhibition” value was 4.71%.
`Clc1nc(Cl)c(Cl)c(Cl)c1Cl` was tested, and the “activity change, negative = inhibition” value was 2.91% [at 201 µM].
With `CCc1ccc(NC(=O)c2sc3nc4c(cc3c2N)CN(CC)CC4)cc1` the “activity change, negative = inhibition” value was 4.82%.
In the case of `COc1ccc(-c2cn3nc(N4CCC(C(=O)Nc5cccc(C)c5C)CC4)sc3n2)cc1`, the “activity change, negative = inhibition” value is reported as 2.88%.
With `CCc1ccc(C(=O)CC2(O)C(=O)N(CCc3ccccc3)c3ccc(Br)cc32)cc1` (stereo not given) the “activity change, negative = inhibition” value was 5.72%.
In the case of `CCOC(=O)c1c(C)oc2nc(C)nc(N(CC(C)C)CC(C)C)c12`, the “activity change, negative = inhibition” value is reported as -1.94%.
With `Cc1ccc(NC(=O)c2nc(S(=O)(=O)Cc3cccc(C)c3)ncc2Cl)cc1` the “activity change, negative = inhibition” value was -0.903%.
`CSc1ccc(C2C(C(=O)Nc3ccccc3)=C(C)Nc3nc4ccccc4n32)cc1` (stereo not given) was tested, and the “activity change, negative = inhibition” value was -8.79%.
With `COc1ccc(CCNC(=O)c2ccc(CSCc3ccc(C)cc3)o2)cc1OC` the “activity change, negative = inhibition” value was -6.17%.
`COc1ccc2c(c1)c(N1CCCC1=O)c(C(=O)Nc1ccc(OC)c(Cl)c1)n2C` was tested, and the “activity change, negative = inhibition” value was 3.35%.
For `CCOC(=O)c1cnc2c(C)cc(C)cc2c1Nc1ccc(N2CCOCC2)cc1`, the “activity change, negative = inhibition” value was 4.22%.
In the case of `O=c1cc(CSc2ncn[nH]2)[nH]c2ccc(F)cc12`, the “activity change, negative = inhibition” value is reported as -0.923%.
In the case of `O=C(Nc1cc(Cl)cc(Cl)c1)c1ccc2c(c1)N(Cc1cccc(Cl)c1)C(=O)c1ccccc1S2=O` (stereo not given), the “activity change, negative = inhibition” value is reported as -0.837%.
`COc1ccc(N2CCN(c3cc(C)nc4nncn34)CC2)cc1` was tested, and the “activity change, negative = inhibition” value was 2.01%.
With `Cn1c(=O)c2c(-c3ccccc3Br)n(Cc3ccccc3)cc2n(C)c1=O` the “activity change, negative = inhibition” value was -1.69%.
In the case of `Cc1cc2c(cc3c(SCc4cccc(Cl)c4)nnc(C)n32)o1`, the “activity change, negative = inhibition” value is reported as 7.69%.
`Cc1ccc(NC(=O)c2oc3ccc(S(=O)(=O)N4CCCCC4)cc3c2C)cc1Cl` was tested, and the “activity change, negative = inhibition” value was -6.34%.
For `CC(=O)OC1=C(C(C)=O)N(Cc2ccccc2)S(=O)(=O)c2ccccc21`, the “activity change, negative = inhibition” value was -0.701%.
For `CCN(CC)c1cc(NC2CCCCC2)c2c3c(onc13)-c1ccccc1C2=O`, the “activity change, negative = inhibition” value was -2.27%.
In the case of `CCN(Cc1ccccc1)C(=O)c1cn(-c2cccc(OC)c2)c(=O)c2ccccc12`, the “activity change, negative = inhibition” value is reported as 0.692%.
With `CCc1ccccc1NC(=O)Cc1ccc(NC(=O)N2CCCCc3ccccc32)cc1` the “activity change, negative = inhibition” value was -8.69%.
`COc1ccc(Cl)cc1NC(=O)c1sc2nc3c(cc2c1N)CN(C)CC3` was tested, and the “activity change, negative = inhibition” value was 0.478%.
In the case of `CCN1CCN(c2ncc3c(n2)CC(c2ccccc2O)CC3=O)CC1` (stereo not given), the “activity change, negative = inhibition” value is reported as 4.08%.
For `COc1c(O)c2c(=O)cc(OC)c3c4c(OC)cc(=O)c5c(O)c(OC)c6c(c(c1C[C@@](C)(O)[C@H]6C(C)=O)c23)c54`, the Potency was 35.5 µM (active).
`CCc1cccc(C)c1Nc1c(-c2ccc(N(C)C)cc2)nc2ncccn12` was tested, and the “activity change, negative = inhibition” value was 7.62%.
With `CC(=O)Nc1ccc2nc(SCCOc3cc(C)cc(C)c3)sc2c1` the “activity change, negative = inhibition” value was -2.28%.
`Cc1nnc(NC(=O)CSc2nc3c([nH]c4ccccc43)c(=O)n2-c2cccc(Cl)c2)s1` was tested, and the “activity change, negative = inhibition” value was 6.72%.
With `Oc1ccc(-c2nc3ccc(Cl)cn3c2Nc2ccc3c(c2)OCO3)cc1` the “activity change, negative = inhibition” value was -5.33%.
With `COc1ccc(-c2noc(CSc3nc(C)cc(=O)[nH]3)n2)cc1OC` the “activity change, negative = inhibition” value was -6.31%.
For `COc1ccc(CCNC(=O)c2nn(C)c3c2CSc2ccccc2-3)cc1OC`, the “activity change, negative = inhibition” value was -1.01%.
`CCOc1cccc2c1N[C@@H](c1ccc(C(=O)O)cc1)[C@H]1CC=C[C@@H]21` was tested, and the “activity change, negative = inhibition” value was 14.7%.
With `CCCn1c(NCc2ccc(N(CC)CC)cc2)nc2ccccc21` the “activity change, negative = inhibition” value was 5.29%.
In the case of `CCCOc1ccc(N/C=C/C(=O)C(C)(C)C)cc1`, the “activity change, negative = inhibition” value is reported as 4.71%.
In the case of `Cc1cccc(NC(=O)CN(c2ccc(C(C)C)cc2)S(=O)(=O)c2c(C)nn(C)c2C)c1C`, the “activity change, negative = inhibition” value is reported as 1.49%.
With `Cc1cccc(CC(=O)Nc2cccc(-c3cn4cccnc4n3)c2)c1` the “activity change, negative = inhibition” value was -4.22%.
Note: nearly all actives have a fitted effect of over 50% in size.
Potency is the fitted concentration of half-maximal effect.
